Assay outcomes as filed in PubChem BioAssay.
TDP1 cell noCPT – qHTS for Inhibitors of human tyrosyl-DNA phosphodiesterase 1 (TDP1): qHTS in cells in absence of CPT; DT40 Tdp1-/- hTDP1 cells, no CPT, ATP luminescence, 48 h; Potency, µM (highest dose often 46.2 µM), for the others: at the highest dose activity change, negative = growth inhibition, most hits filed as inhibitors; 420,000 compounds, 15% hits; AID 686978, 2013; note: potency is the fitted concentration of half-maximal effect; nearly all actives have a fitted effect of over 55% in size
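Growth of hTDP1-complemented DT40 Tdp1-knockout cells is measured by ATP luminescence after at least 48 hr compound exposure at 37 °C, with DMSO substituting for the 20 nM CPT used in the parallel screen.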
IL-1B inflam inh – inflammasome signaling inhibition, IL-1 beta readout; THP-1 LPS/ATP IL-1B secretion, AlphaLISA, 16 h; stronger effect = lower value; activity change, % at 57.5 µM; 360,000 compounds, 4.7% hits; AID 743279; in the data active = activity change below about -50%; inconclusive = mostly about -30% to -49%
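Secreted IL-1B measured by AlphaLISA bead assay after 16 h compound exposure of THP-1 cells; compounds (final up to 57.5 uM) added 1 h before LPS (250 ng/mL) and ATP (1.25 mM) stimulation; lower signal means less secretion.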
TDP1 inh – inhibitors of human tyrosyl-DNA phosphodiesterase TDP1; Q9NUW8; recombinant TDP1, AlphaScreen DNA substrate cleavage; Potency, µM (highest dose often 130 µM), without a hit: at the highest dose activity change, negative = inhibition, usual class: inhibitors; 350,000 compounds, 0.28% hits; note: potency is the fitted concentration of half-maximal effect; nearly all actives have a fitted effect of over 40% in size
Target sequence (Q9NUW8 whole entry, looked up): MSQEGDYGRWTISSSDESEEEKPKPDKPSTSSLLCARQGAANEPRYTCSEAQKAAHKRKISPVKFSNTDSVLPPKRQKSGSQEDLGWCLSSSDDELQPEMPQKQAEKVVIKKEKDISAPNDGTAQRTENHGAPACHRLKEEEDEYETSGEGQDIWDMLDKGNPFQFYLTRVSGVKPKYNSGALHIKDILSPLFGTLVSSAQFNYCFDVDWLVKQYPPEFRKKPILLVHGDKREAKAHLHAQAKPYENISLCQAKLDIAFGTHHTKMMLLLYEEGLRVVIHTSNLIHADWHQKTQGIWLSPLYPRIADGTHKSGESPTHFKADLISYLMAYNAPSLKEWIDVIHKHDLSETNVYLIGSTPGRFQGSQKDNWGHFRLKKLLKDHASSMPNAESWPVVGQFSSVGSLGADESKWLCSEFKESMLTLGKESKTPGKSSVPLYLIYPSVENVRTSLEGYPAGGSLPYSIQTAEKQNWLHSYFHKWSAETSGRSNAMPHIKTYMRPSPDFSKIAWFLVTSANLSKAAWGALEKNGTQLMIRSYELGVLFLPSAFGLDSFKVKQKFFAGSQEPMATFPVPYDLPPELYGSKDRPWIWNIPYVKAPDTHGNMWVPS
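AlphaScreen read-out: signal falls as enzyme removes the 3' tyrosine-FITC from a 5'-biotinylated DNA oligo (15 nM, 5 min, RT). Enzyme was E. coli-made recombinant Tdp1 at 1 nM, exposed to compound for 15 min beforehand; beads 10 ug/ml, 10 min.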
ELG1 repair inh – inhibitors of ELG1-dependent DNA repair in HEK293T cells. HEK293T ELG1-luciferase reporter, luminescence, 16 h; DNA damage induced by 5-fluorouridine. Potency, µM (titrated, usually from 46.1 µM), for inactives: at the top dose activity change, negative = inhibition, actives largely listed as inhibitors. AID 504467. 330,000 compounds, 2.3% hits; note: potency is the fitted concentration of half-maximal effect; nearly all actives have a fitted effect of over 55% in size
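Luminescence from the luciferase reporter, measured 30 min after ONE-Glo reagent at room temperature, was the read-out. Beforehand, 2,000 cells per well were exposed for 16 hr at 37 °C to 5-fluorouridine together with compound or vehicle.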
Giardia kill – Giardia lamblia killing; Giardia lamblia trophozoite viability; activity change, % at 7.66 µM, hits read low; 340,000 compounds, 0.15% hits; AID 540267; in the data active = activity change below about -80%; inconclusive = between about -30% and that limit;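 note: parasites exposed to compound for two days anaerobically before the ATP read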
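Trophozoites 100 cells/well + cpd; 48 hrs, 37 deg C, anaerobic. ATPLite 1-Step added, 15-30 min RT, luminescence read (ATP-based viability).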
DT40 TDP1 CPT – growth inhibition of DT40 Tdp1-/-;hTDP1 cells with camptothecin (screen for TDP1 inhibitors); chicken DT40 Tdp1-/-;hTDP1 cells + 20 nM CPT, ATP luminescence, 48 h; AID 686979; 420,000 compounds, 12% hits; Potency, µM (titrated, usually from 46.2 µM), for the others: at the top dose activity change, negative = growth inhibition, usual class: inhibitors; note: potency is the fitted concentration of half-maximal effect; nearly all actives have a fitted effect of over 55% in size
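Cell growth measured by CellTiter-Glo luminescence after a minimum 48 h, 37 C compound exposure with 20 nM CPT in Tdp1-knockout DT40 cells stably expressing hTDP1, seeded 400/well; qHTS titration format.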
Numbers without * were called inactive; i = inactive; ? = inconclusive; nt = no result given; [ ] = dose if it differs, or a comment. A selection: hits, their analogues and other compounds. The true share with any hit is near 19%. Unless noted, calls come from the whole dose curve; as a rule, active = well fitted curve in the direction sought with a large enough effect; inconclusive = small, poorly fitted or top-dose-only effect, or another doubt; inactive = no such curve, though single readings can be large; an effect the other way counts as inactive or inconclusive. % is set by controls: 0 for no effect and ±100 for the full control effect.

SMILES | TDP1 cell noCPT | IL-1B inflam inh | TDP1 inh | ELG1 repair inh | Giardia kill | DT40 TDP1 CPT
NC(=O)c1cc([N+](=O)[O-])c(Cl)cc1NCc1cccnc1 | ? | -77* | 1% | ? | 60 | ?
COc1ccc(N=c2oc3c(OC)cccc3cc2C(=O)NCc2ccco2)c(OC)c1 | 13µM* | -22 | -1% | -10% | -2 | ?
Cc1cc(N2CCC(C)CC2)nc2ccc(NC(=O)Cc3c(F)cccc3Cl)cc12 | ? | nt | 6% | nt | nt | ?
CC(C)(C)C1CCc2c(sc(NC(=O)C3CCCO3)c2C(N)=O)C1 (stereo not given) | 18µM* | -9 | 2% | 12% | 1 | ?
COc1cccc(-c2cc(C(F)(F)F)n3ncc(C(=O)N4CCc5ccccc5C4)c3n2)c1 | 18µM* | -9 | 3% | 21µM* | 3 | 16µM*
Cc1nn(CC(C)C)c(Cl)c1C(=O)N(C)CC(=O)Nc1c(Cl)cccc1Cl | -17% | i | 0% | 2% | -3 | -11%
Cc1occc1C(=O)NNC(=O)c1ccc(Br)o1 | -20% | -10 | -5% | -7% | -14 | 0%
CC1=C(C(=O)Nc2cccnc2)C(c2cccc(F)c2)n2nc(SCc3ccccc3F)nc2N1 (stereo not given) | -2% | nt | 0% | nt | nt | -6%
CNS(=O)(=O)c1cc2c3c(cccc3c1)C(=O)NC2=O | 23µM* | -10 | 3% | ? | 1 | 18µM*
O=C(N/N=C/c1ccco1)c1ccc(OCc2ccccc2)cc1 | -26% | -7 | 5% | 4% | -11 | -28%
CC(=O)NC1=C(C#N)C(c2ccccc2)c2c(ccc3ccccc23)O1 (stereo not given) | 7.3µM* | 60 | 6% | ? | -14 | 8.2µM*
COc1ccc(C(=O)N(Cc2ccccc2)Cc2cccs2)c(O)c1 | nt | nt | -6% | nt | nt | nt
Cc1ccc(C)c(S(=O)(=O)N2CCN(C(=O)[C@@H]3CCCN3C(=O)c3cccs3)CC2)c1 | -27% | 2 | 4% | ? | -4 | ?
O=P(O)(O)OCC(O)CO (stereo not given) | 0% | nt | nt | nt | nt | -10%
COc1cc(Nc2ccn3nc(-c4ccc(F)cc4)cc3n2)cc(OC)c1OC | ? | -68* | nt | nt | nt | ?
O=c1c2ccccc2c(-c2ccc(O)cc2)nn1-c1cccc(C(F)(F)F)c1 | 15µM* | -98* | -2% | ? | 21 | 15µM*
O=C(NCCc1csc(-c2ccccc2)n1)c1cccs1 | 9.2µM* | ? | 0% | -3% | 21 | 23µM*
NCCNC(=O)c1ccc(Cl)cn1 | -12% | nt | 11% | nt | nt | -4%
Cc1ccccc1NC(=O)CSc1nc(COc2ccccc2)nc2ccccc12 | -30% | -24 | 3% | 26µM* | -11 | ?
CCOC(=O)c1ccc(NC(=O)CSc2c(C(C)C)cnc3c2c(=O)n(C)c(=O)n3C)cc1 | -16% | nt | 0% | nt | nt | -13%
COc1ccc(C(=O)c2[nH]c(N)c(C(=O)NCCc3c[nH]c4ccccc34)c2-c2ccccc2Br)cc1 | ? | 0 | nt | nt | nt | 13µM*
COc1ccc(NC(=O)CSc2nc3c([nH]c4ccccc43)c(=O)n2-c2ccccc2)c(OC)c1 | -24% | nt | 5% | nt | nt | -27%
CCCCc1c(O)nc(SCC(=O)c2ccccc2)n(-c2ccccc2)c1=O | 2.6µM* | 25 | 3% | 16% | 6 | 2.9µM*
O=C(c1ccccn1)N1N=C2/C(=C/c3ccccc3)CCCC2C1c1ccccc1 (stereo not given) | ? | 1 | 4% | -9% | -28 | ?
CCn1c(C)cs/c1=N\S(=O)(=O)c1ccccc1 | -17% | -12 | -4% | 6% | 17 | -16%
CCN(CC)Cc1c(O)ccc2c1O/C(=C\C=C\c1ccccc1)C2=O | 18µM* | -14 | nt | -16% | 18 | ?
CN(C)c1ccc(O)c2c1CC1CC3C(N(C)C)C(=O)C(C(N)=O)=C(O)[C@@]3(O)C(=O)C1=C2O (stereo not given in full) | 1.8µM* | -4 | nt | nt | -12 | 2.1µM*
C=CCNc1nc2ccccc2nc1NS(=O)(=O)c1ccc(Br)cc1 | -26% | 13 | nt | -14% | -1 | -19%
